Eleven compounds from PubChem BioAssay (Tox21) can be followed below.

Records with an inconclusive call do not appear. Values without a mark were called inactive. Active and inactive are the calls of the source. Unless noted, calls come from the whole dose curve; as a rule, active = well fitted curve in the direction sought with a large enough effect in the repeat runs; inconclusive = weak or mixed curves; inactive = no such curve, though single readings can be large; an effect the other way counts as inactive or inconclusive.

Assay [1] in a line: qHTS assay to identify small molecule antagonists of the vitamin D receptor (VDR) signaling pathway - cell viability counter screen (AID 743225). Note: nearly all actives have a fitted effect of over 50% in size. Note: potency is the fitted concentration of half-maximal effect. The gist of the method: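 Luminescent cell viability (CellTiter-Glo) in VDR-bla HEK 293T cells after 16 h compound exposure at 37C in the presence of 3 nM final 1-alpha,25-dihydroxy vitamin D3.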
A short description of assay [2]: qHTS assay to identify small molecule agonists of the NFkB signaling pathway (AID 1159509; active = well fitted curve in the direction sought with a large enough effect in the signal ratio in the repeat runs, not every such curve was filed as active; the % refers to the signal ratio). The gist of the method:
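After overnight attachment, reporter cells received test compounds, DMSO or positive controls and were incubated 5 hr at 37 C. FRET substrate was then added for 1.5 hr at room temperature before dual-emission fluorescence reading.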
Background: Quantitative high-throughput screening tests each substance at several concentrations.

Assay [3] in a line: qHTS assay to identify small molecule agonists of the NFkB signaling pathway - cell viability counter screen (AID 1159515; calls by dose curve; note: nearly all actives have a fitted effect of over 55% in size). In a few lines: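 Multiplexed viability readout: after the 5 hr compound exposure and 1.5 hr FRET substrate step, CellTiter-Glo reagent went into the same NFkB-bla ME-180 wells; ATP luminescence was measured after 30 min at room temperature.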
Assay [4] can be described thus: qHTS assay to identify small molecule agonists of the endoplasmic reticulum stress response signaling pathway - cell viability counter screen (AID 1159517; calls by dose curve;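 note: HeLa cells carrying an ER stress response element beta-lactamase reporter; nearly all actives have a fitted effect of over 50% in size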). In a few lines: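 Luminescence readout: CellTiter-Glo, 30 min RT, same wells as the ESRE-bla reporter read. HeLa ESRE-bla, 1,500 cells/well, o/n 37 C; cpd 5 hr 37 C/5% CO2.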
A short description of assay [5]: qHTS assay to identify small molecule antagonists of the retinoid-related orphan receptor gamma (ROR-gamma) signaling pathway - cell viability counter screen (AID 1159520). Note: nearly all actives have a fitted effect of over 50% in size. Note: potency is the fitted concentration of half-maximal effect. In a few lines: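 Tet-on ROR gamma CHO cells (1,000/well) were plated 4 hr, given compounds in DMSO for 2 hr at 37 C, then induced with 1 uM final doxycycline for 16 hr. Viability was read as ATP by CellTiter-Glo luminescence after 30 min.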

Assay [6] can be described thus: qHTS assay to identify small molecule agonists of the AP-1 signaling pathway - cell viability counter screen (AID 1159525; calls by dose curve; note: nearly all actives have a fitted effect of over 55% in size; note: potency is the fitted concentration of half-maximal effect). In a few lines: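 ME-180 AP-1-bla, 2500 cells/well, Opti-MEM + 0.5% dialyzed FBS; overnight 37 °C; cpd 15-pt titration, 5 h 37 °C; CellTiter-Glo 30 min RT; luminescence read; normalised to TOAB and DMSO controls.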
Assay [7] is described as follows: qHTS assay to identify small molecule agonists of the AP-1 signaling pathway (AID 1159526; calls by dose curve).
Assay [8] in a line: qHTS assay to identify small molecule agonists of the RXR signaling pathway - cell viability counter screen (AID 1159529). Note: nearly all actives have a fitted effect of over 50% in size. Note: potency is the fitted concentration of half-maximal effect. The gist of the method:
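Same-well viability check after the LiveBLAzer FRET read: CellTiter-Glo added, luminescence measured after 30 min at room temperature. Reporter HEK 293T cells had been treated with compounds for 16 hr following a 5 hr preincubation.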

A short description of assay [9]: qHTS assay to identify small molecule antagonists of the retinoic acid receptor (RAR) signaling pathway (AID 1159552; note: nearly all actives have a fitted effect of over 50% in size; note: potency is the fitted concentration of half-maximal effect). In a few lines: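 Readout: luciferase luminescence, 30 min post-reagent at RT. Setup: C3RL4 RARE reporter cells, compounds plus retinol 1 uM final, 6 hr incubation at 37 C and 5% CO2.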
Assay [10] has as its target Retinoic acid receptor RXR-alpha (Homo sapiens) (UniProt P19793). As to the kind of experiment: qHTS assay to identify small molecule agonists of the RXR signaling pathway (AID 1159527; calls by dose curve; note: nearly all actives have a fitted effect of over 35% in size; note: potency is the fitted concentration of half-maximal effect). The gist of the method:
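Beta-lactamase reporter assay, agonist format. Engineered HEK 293T line, charcoal-stripped FBS at 2%, overnight (16 hr) exposure, fluorescence at 460 and 530 nm after 405 nm excitation.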

A short description of assay [11]: qHTS assay to identify small molecule antagonists of the retinoid acid receptor (RAR) signaling pathway - cell viability counter screen (AID 1159551). Note: nearly all actives have a fitted effect of over 35% in size. Note: potency is the fitted concentration of half-maximal effect. In a few lines:
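Cytotoxicity counter screen in C3RL4 cells: 6 h compound exposure with 1 uM retinol (final), viability from cellular ATP by luminescence.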

Assay [12] addresses Nuclear receptor ROR-gamma (Homo sapiens) (UniProt P51449). Description: qHTS assay to identify small molecule antagonists of the retinoid-related orphan receptor gamma (ROR-gamma) signaling pathway (AID 1159521). In a few lines:
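CHO cells expressing RORγ under a TET-on promoter, luciferase under RORE control. Dox 1 uM final, 16 h; compounds added 2 h prior. Luminescence decrease measured.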

The nature of assay [13]: qHTS assay to identify small molecule agonists of the retinoic acid receptor (RAR) signaling pathway (AID 1159553). The following applies: C3RL4 RARE luciferase reporter, agonist, 6 h; activation: at 73.3 µM (top of the series). In a few lines: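 Agonist activity was scored in C3RL4 cells bearing a retinoic acid response element luciferase construct. Cells were treated with compounds for 6 hr at 37 C, and luciferase signal was measured as luminescence.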

A short description of assay [14]: qHTS assay to identify small molecule agonists of the estrogen related receptor (ERR) signaling pathway (AID 1224820). The gist of the method:
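Quantitative HTS of the LOPAC library used NTP ERR reporter cells treated 18 h at 37 C. Signal is luminescence after One-Glo addition and a 30 min room-temperature incubation.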

The test system of assay [15] is estrogen-related receptor alpha (ERRalpha) with PGC-1alpha coactivator, human. As to the kind of experiment: qHTS assay to identify small molecule antagonists of the estrogen related receptor signaling pathway with the pleiotropic PPARgamma coactivator (PGC) (AID 1224821; calls by dose curve). The gist of the method:
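Quantitative HTS for antagonism: PGC/ERR cells received compounds after 6 h attachment and were incubated 18 h at 37 C, with luminescence (One-Glo) as the endpoint.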

Assay [16] in a line: qHTS assay to identify small molecule agonists of the estrogen related receptor signaling pathway with the pleiotropic PPARgamma coactivator (PGC) (AID 1224823). The gist of the method:
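Cell-based luciferase assay in the NTP-supplied PGC/ERR line, 2,000 cells/well; 18 h compound exposure at 37 C, luminescence after One-Glo.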

Sequence of Retinoic acid receptor RXR-alpha (Homo sapiens) (P19793 whole entry, looked up): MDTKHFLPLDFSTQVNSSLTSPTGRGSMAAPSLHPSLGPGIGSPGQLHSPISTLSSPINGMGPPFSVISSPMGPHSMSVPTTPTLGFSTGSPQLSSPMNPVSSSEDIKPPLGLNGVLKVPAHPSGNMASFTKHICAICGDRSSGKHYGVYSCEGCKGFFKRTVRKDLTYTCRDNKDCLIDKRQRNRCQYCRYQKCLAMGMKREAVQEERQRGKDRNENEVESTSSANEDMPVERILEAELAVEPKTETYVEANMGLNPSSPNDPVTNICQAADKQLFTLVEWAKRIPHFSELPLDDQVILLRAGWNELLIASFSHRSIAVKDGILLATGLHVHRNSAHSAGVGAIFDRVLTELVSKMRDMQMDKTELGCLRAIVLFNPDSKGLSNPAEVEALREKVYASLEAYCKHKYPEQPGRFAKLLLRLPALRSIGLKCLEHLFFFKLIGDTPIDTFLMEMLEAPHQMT

With `OC[C@H]1O[C@@H](n2cnc3c(=S)nc[nH]c32)[C@H](O)[C@@H]1O`, the Potency in assay [1] was 8.49 µM (active); in assay [8] it was 2.13 µM (active). In addition, the Potency entry in assay [2], in [3], in assay [4], in assay [5], in assay [6] and in assay [7] was “inactive” each time. Further, the Potency result in [9] was “inactive”.
With `C/C=C/C=C/C=O`, the Potency result in [1], in [2], in assay [3], in [4], in assay [5] and in assay [6] was “inactive” throughout. The Potency entry in assay [10], in [8] and in [11] was “inactive” throughout.
As to `CCCCCCCCCCCCCCN(CCO)CCO`, the Potency in assay [1] was 43.6 µM (active); in assay [5], 61.1 µM (active); in assay [12] it was 30.6 µM (active); in assay [6], 54.9 µM (active); in assay [8], 21.9 µM (active); in [11] it was 61.1 µM (active). For the same compound, the Potency in assay [9] was 30.6 µM (active). Also, the Potency result in assay [2], in assay [3] and in [4] was “inactive” in each case.
In the case of `CC1(C)O[C@@H]2C[C@H]3[C@@H]4C[C@H](F)C5=CC(=O)C=C[C@]5(C)[C@H]4[C@@H](O)C[C@]3(C)[C@]2(C(=O)CO)O1`, the Potency result in [1], in assay [2], in assay [3], in assay [4], in [5] and in [6] was “inactive” each time. The Potency result in assay [10], in assay [8] and in [11] was “inactive” in each case.
For `Cc1cscn1`, the Potency result in [1], in assay [2], in assay [3], in [4], in assay [5] and in assay [7] was “inactive” each time. For the same compound, the Potency entry in assay [8] and in assay [11] was “inactive” in each case.
With `O=C(Nc1cccc2c(=O)cc(-c3nn[nH]n3)oc12)c1ccc(OCCCCc2ccccc2)cc1`, the Potency entry in assay [2], in assay [3], in assay [4], in assay [5], in [10] and in [8] was “inactive” throughout. In addition, the Potency entry in assay [11], in assay [9] and in assay [13] was “inactive” throughout.
As for `CC1=Nc2ccc3ccccc3c2C1(C)C`, the Potency result in [1], in [2], in assay [3], in assay [4], in assay [5] and in [8] was “inactive” throughout. For the same compound, the Potency result in assay [11] and in assay [9] was “inactive” each time.
As to `C=C1c2cccc(O)c2C(O)=C2C(=O)[C@]3(O)C(O)=C(C(N)=O)C(=O)[C@@H](N(C)C)[C@@H]3[C@@H](O)[C@H]12`, the Potency entry in [1], in assay [2], in [3], in [4], in assay [5] and in assay [6] was “inactive” each time. The Potency result in assay [7], in assay [10], in assay [8], in assay [11], in [9] and in assay [13] was “inactive” each time.
On to `CCCCCCCCCCC(=O)O`, for which the Potency entry in [2], in [3], in assay [4], in [5], in assay [6] and in assay [7] was “inactive” throughout. Further, the Potency result in [8], in assay [11], in assay [9] and in assay [13] was “inactive” each time. Further, the Potency in [10] is 49.6 µM (active).
As for `CCCC(C(=O)OCCN(CC)CC)(c1ccccc1)c1ccccc1`, the Potency in assay [1] was 19 µM (active). In addition, the Potency entry in assay [2], in assay [3], in [4], in [5] and in [6] was “inactive” each time. In addition, the call in [14], in [15] and in [16] was inactive.
On to `Cc1cccc(N(C)C(=S)Oc2ccc3c(c2)CCC3)c1`, for which the Potency entry in assay [1], in [2], in assay [3], in [4], in assay [5] and in [7] was “inactive” in each case. The Potency result in assay [11], in assay [9] and in assay [13] was “inactive” throughout.
